{
  "source": "ChEMBL document CHEMBL3988442",
  "about": "“University of Dundee, Small-Polar-MMV Screening Library” (2021)",
  "note": "Screen size: about 69,000 compounds; about 950 (1.4%) showed an effect of 50% or more. Many of the other results were omitted from the sample, so strong results are more common in it than they were.",
  "data": [
    {"system": "Mycobacterium tuberculosis", "assay": "Cornell M. t heat shock assay; note: in the data most compounds retested in dose-response had high values", "format": "functional, organism-based", "set-up": "dose or concentration left out as unconfirmed", "units": {"Percent Effect": "%"}, "values": [
      {"smiles": "Cl.Fc1cccc(CN2CCC(c3cc4ncccc4cn3)CC2)c1F", "Percent Effect": 102.4},
      {"smiles": "COCc1ncn2c1CN(C(=O)c1cccc3cccnc13)CC2.O=C(O)C(F)(F)F", "Percent Effect": -14.48},
      {"smiles": "Cc1ccc(C(=O)N2CCN3C[C@H](Oc4cccnc4)C[C@H]3C2)cn1.O=C(O)C(F)(F)F.O=C(O)C(F)(F)F.O=C(O)C(F)(F)F", "Percent Effect": -27.6},
      {"smiles": "N#Cc1ccc(C(=O)NCCCNc2ccc(C(F)(F)F)cn2)cc1", "Percent Effect": 28.89},
      {"smiles": "CCc1ccc(CN(CCN(C)C)Cc2ccc(C)s2)nc1", "Percent Effect": 88.98},
      {"smiles": "O=C(O)C(F)(F)F.c1csc(CN2Cc3nccn3CC(Cn3cncn3)C2)c1", "note": "(stereo not drawn)", "Percent Effect": -12.15},
      {"smiles": "O=C1CCCC2=C1C(c1ccccc1Cl)Nc1nonc1N2", "note": "(stereo not drawn)", "Percent Effect": 3.129},
      {"smiles": "COc1ccc(CNC(=O)CN2CCc3ccccc32)cc1", "Percent Effect": -48.79},
      {"smiles": "Cc1oc(-c2ccsc2)nc1CNC(C)Cn1cccn1", "note": "(stereo not drawn)", "Percent Effect": -16.19},
      {"smiles": "Cc1noc(C)c1CN1CCc2ncnc(-c3ccncc3)c2CC1.O=C(O)C(F)(F)F.O=C(O)C(F)(F)F", "Percent Effect": 7.897},
      {"smiles": "Cc1cnn(CC2CCCN2CC(=O)Nc2cc(C)no2)c1", "note": "(stereo not drawn)", "Percent Effect": 35.93},
      {"smiles": "CC(C)c1cc(NC(=O)CN2CCCC2Cn2cncn2)on1", "note": "(stereo not drawn)", "Percent Effect": -8.042},
      {"smiles": "Cc1ccc(C(=O)N2CCc3c(CNc4ncccn4)cncc3C2)o1.Cl", "Percent Effect": -7.52},
      {"smiles": "CCOCC1CN(Cc2cnn(C)c2)Cc2nn(CC3CC3)cc21.O=C(O)C(F)(F)F", "note": "(stereo not drawn)", "Percent Effect": 2.131},
      {"smiles": "Cc1noc(-c2ccc(N3CCN(Cc4ncccc4C)CC3)nc2)n1", "Percent Effect": -11.68},
      {"smiles": "Cc1noc(C)c1CN1CC[C@H]2OCC[C@@]2(C(=O)N(C)C)C1.O=C(O)C(F)(F)F", "Percent Effect": -9.212},
      {"smiles": "COc1cccc(CN2CCC3(CC2)CCN(C(=O)[C@@H]2CCCO2)C3)c1.O=C(O)C(F)(F)F", "Percent Effect": -4.383},
      {"smiles": "Cc1nc(-n2nc(-c3cccs3)cc2N)[nH]c(=O)c1C", "Percent Effect": 103.7},
      {"smiles": "O=C(c1csc2nc(-c3ccc(Cl)cc3)cn12)N1CCCC(CO)C1", "note": "(stereo not drawn)", "Percent Effect": 17.74},
      {"smiles": "CCc1cc(NCCCNS(C)(=O)=O)nc(-c2ccncc2)n1", "Percent Effect": -1.348},
      {"smiles": "CC(C)c1nc(CSc2nnc(-c3cccs3)n2CC(N)=O)no1", "Percent Effect": 87.51},
      {"smiles": "CCOC(=O)N1CCN(c2nc(CCN)nc3sc(C)c(C)c23)CC1", "Percent Effect": 82.82},
      {"smiles": "Cc1cnn(CC2CCCN2Cc2ncc(-c3ccccc3)o2)c1", "note": "(stereo not drawn)", "Percent Effect": 61.17},
      {"smiles": "CC(C)c1nc(CN2CCCCC2)cs1", "Percent Effect": 0.8394},
      {"smiles": "COc1ccc(CNC(=O)Cn2ccc3sccc3c2=O)cc1", "Percent Effect": -0.6252},
      {"smiles": "O=C(O)C(F)(F)F.O=C(O)[C@]12CCCN(C3CCOC3)C[C@H]1CN(c1nncs1)C2", "note": "(stereo partly drawn)", "Percent Effect": 32.9},
      {"smiles": "COCC1c2nnn(CC3CC3)c2CCN1C(=O)c1cc(C)[nH]c1C", "note": "(stereo not drawn)", "Percent Effect": 70.57},
      {"smiles": "COCCNC(=O)[C@@H]1C[C@@H]2CCN(c3ncccn3)C[C@H]2O1.O=C(O)C(F)(F)F", "Percent Effect": -37.39},
      {"smiles": "COc1ccc(CN2CCC3(CC2)CCN(CC(=O)N(C)C)C3=O)cc1.O=C(O)C(F)(F)F", "Percent Effect": 1.282},
      {"smiles": "CCN(CC)Cc1ccc(C(=O)N2CCN(CC(C)O)CC2)cc1", "note": "(stereo not drawn)", "Percent Effect": 9.654},
      {"smiles": "COc1ccc(-c2noc(CNC(C)Cn3cccn3)n2)c(OC)c1", "note": "(stereo not drawn)", "Percent Effect": -27.41},
      {"smiles": "O=C1CN(Cc2nnc(-c3ccccc3Br)o2)CCN1", "Percent Effect": 14.67},
      {"smiles": "CC(C)N(C)Cc1cnc2n1CCN(Cc1cccc(F)c1)C2.O=C(O)C(F)(F)F.O=C(O)C(F)(F)F", "Percent Effect": -5.438},
      {"smiles": "Cn1cc(CN2C[C@@H]3COC[C@]3(C(=O)NCCc3ccccc3)C2)cn1.O=C(O)C(F)(F)F", "Percent Effect": -18.43},
      {"smiles": "CC(=O)c1c(C)nn(CC(=O)Nc2ccc(Br)cc2)c1C", "Percent Effect": 105.9},
      {"smiles": "O=C(O)C(F)(F)F.O=C(O)C(F)(F)F.O=C(O)C(F)(F)F.c1ccc(CN2CCCC3(CCN(Cc4cccs4)C3)C2)nc1", "note": "(stereo not drawn)", "Percent Effect": 0.0284},
      {"smiles": "Cc1oncc1C(=O)NCc1cc(=O)n2c(n1)CN(CC1CC1)CCC2.O=C(O)C(F)(F)F", "Percent Effect": -32.57},
      {"smiles": "Fc1ccc(CN2CCCC3(CCN(Cc4ncc[nH]4)C3)C2)cc1F", "note": "(stereo not drawn)", "Percent Effect": 0.7553},
      {"smiles": "CCS(=O)(=O)N1CC(=O)N(CCCc2ccccc2)CC(O)C1", "note": "(stereo not drawn)", "Percent Effect": -6.774},
      {"smiles": "Cc1cc(N2CCOCC2)ccc1NC(C)c1nc(C(C)(C)C)no1", "note": "(stereo not drawn)", "Percent Effect": 72.1},
      {"smiles": "O=C(O)C(F)(F)F.O=C(c1ccsc1)N1CCO[C@@H]2CN(Cc3nccs3)C[C@@H]2C1", "Percent Effect": 10.37},
      {"smiles": "Cc1ccc(CN2CCn3c(COc4cccnc4)cnc3C2C)o1.O=C(O)C(F)(F)F.O=C(O)C(F)(F)F", "note": "(stereo not drawn)", "Percent Effect": 17.82},
      {"smiles": "Cc1cnc(CN(C)C2CCN(Cc3nc4ccccc4n3C)C2)o1", "note": "(stereo not drawn)", "Percent Effect": 96.91},
      {"smiles": "O=C(Cc1cccc(Cl)c1)N[C@@H]1CCNC[C@H]1O", "Percent Effect": -8.967},
      {"smiles": "CN(C)CCN(C(=O)Cc1ccc2c(c1)OCCO2)C1CCN(C)CC1.O=C(O)CC(O)(CC(=O)O)C(=O)O", "Percent Effect": -33.14},
      {"smiles": "CNC(=O)C1(C)CN(Cc2cn(C)c3ccc(F)cc23)CCO1", "note": "(stereo not drawn)", "Percent Effect": 39.76},
      {"smiles": "CCCN1C[C@H]2CC[C@@H]1CN(Cc1cccc(-n3cccn3)c1)C2", "Percent Effect": -1.729},
      {"smiles": "CCc1cc(NCCNc2ccncc2C)n2nc(C)c(C)c2n1", "Percent Effect": 10.67}
    ]}
  ]
}
